For some assays here: Measured potencies and affinities stand elsewhere.

Holding throughout (design): scale not given: direction of the effect not stated beside the values
The target of test [1] is Protein translocase subunit SecA (Escherichia coli (strain K12)) (UniProt P10408). Put plainly: Assay to Identify E. coli SecA ATPase Inhibitors. The conditions noted are these: 30 µM. Type of test: functional.
Test [2] has as its target T1, Ubiquitin-activating enzyme e1, putative (Leishmania donovani (strain BPK282A1)) (UniProt E9BSI1).
T1 sequence (whole entry): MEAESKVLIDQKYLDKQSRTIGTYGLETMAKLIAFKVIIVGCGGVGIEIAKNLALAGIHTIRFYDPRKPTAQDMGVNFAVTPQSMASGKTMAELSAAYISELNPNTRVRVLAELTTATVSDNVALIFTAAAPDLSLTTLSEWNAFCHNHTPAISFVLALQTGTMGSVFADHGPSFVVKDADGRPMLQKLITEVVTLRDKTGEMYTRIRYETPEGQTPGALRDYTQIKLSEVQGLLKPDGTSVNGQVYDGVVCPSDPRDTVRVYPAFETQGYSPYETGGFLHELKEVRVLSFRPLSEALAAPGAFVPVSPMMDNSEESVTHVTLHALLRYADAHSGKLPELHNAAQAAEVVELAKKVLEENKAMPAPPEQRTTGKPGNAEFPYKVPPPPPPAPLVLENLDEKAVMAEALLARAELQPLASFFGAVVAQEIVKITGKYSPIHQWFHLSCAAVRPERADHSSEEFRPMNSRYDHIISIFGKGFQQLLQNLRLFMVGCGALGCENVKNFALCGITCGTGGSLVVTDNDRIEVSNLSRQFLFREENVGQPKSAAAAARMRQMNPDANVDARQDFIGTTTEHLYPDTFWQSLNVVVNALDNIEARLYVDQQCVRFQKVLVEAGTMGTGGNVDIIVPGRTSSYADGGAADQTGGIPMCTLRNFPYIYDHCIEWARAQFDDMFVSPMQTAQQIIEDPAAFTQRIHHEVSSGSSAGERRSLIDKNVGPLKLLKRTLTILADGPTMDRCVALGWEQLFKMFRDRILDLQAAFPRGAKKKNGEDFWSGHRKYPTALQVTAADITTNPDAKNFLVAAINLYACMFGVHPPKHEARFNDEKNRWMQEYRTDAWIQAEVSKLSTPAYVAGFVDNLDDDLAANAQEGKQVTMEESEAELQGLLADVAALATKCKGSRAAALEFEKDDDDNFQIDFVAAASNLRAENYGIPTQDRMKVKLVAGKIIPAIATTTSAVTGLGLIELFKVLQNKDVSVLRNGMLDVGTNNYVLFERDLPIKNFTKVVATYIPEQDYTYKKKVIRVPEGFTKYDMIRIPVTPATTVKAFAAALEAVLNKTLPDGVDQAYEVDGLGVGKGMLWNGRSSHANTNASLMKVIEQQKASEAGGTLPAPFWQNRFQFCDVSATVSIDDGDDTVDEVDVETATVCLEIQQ
In words: Leishmania donovani Ubiquitin Activating Enzyme (LdE1). In kind it is functional. Conditions: 30 µM.

Test [3] has as its target T2, Aspartate--tRNA(Asp/Asn) ligase (Mycobacterium tuberculosis (strain ATCC 25618 / H37Rv)) (UniProt P9WFW3). Further: in the data most compounds retested in dose-response had high values.
T2 sequence (whole entry): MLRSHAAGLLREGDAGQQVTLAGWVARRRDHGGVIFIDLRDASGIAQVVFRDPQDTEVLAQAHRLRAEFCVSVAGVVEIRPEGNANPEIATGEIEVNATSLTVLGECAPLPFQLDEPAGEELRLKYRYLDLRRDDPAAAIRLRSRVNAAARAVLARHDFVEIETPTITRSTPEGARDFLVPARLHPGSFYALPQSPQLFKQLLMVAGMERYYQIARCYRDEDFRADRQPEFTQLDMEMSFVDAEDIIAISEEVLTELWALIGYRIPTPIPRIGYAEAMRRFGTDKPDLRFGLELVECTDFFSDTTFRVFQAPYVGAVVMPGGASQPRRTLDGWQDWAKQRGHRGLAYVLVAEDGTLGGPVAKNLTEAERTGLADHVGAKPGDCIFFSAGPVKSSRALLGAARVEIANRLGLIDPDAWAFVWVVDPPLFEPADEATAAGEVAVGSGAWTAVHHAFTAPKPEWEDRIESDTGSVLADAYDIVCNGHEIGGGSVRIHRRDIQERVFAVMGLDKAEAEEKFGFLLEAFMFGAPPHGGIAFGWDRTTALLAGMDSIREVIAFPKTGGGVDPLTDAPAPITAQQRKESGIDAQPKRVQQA
In words: Assay for Asp RNA synthetase-1 from Mycobacterium tuberculosis. In kind it is functional. The conditions noted are these: 30 µM.

Test [4] deals with AMP-activated protein kinase, AMPK (Homo sapiens) (UniProt P54646+O43741+P54619+Q9UGJ0+Q9Y478+Q13131+Q9UGI9). In words: AMP-dependent Kinase enzyme assay. An in vitro enzyme assay that detects ADP turnover that is directly proportional to AMPK activity. This uses naive AMPK that is activated during the assay with MK-8722. Type of test: functional. The conditions noted are these: 30 µM.

Test [5] deals with Sialic acid-binding Ig-like lectin 9 (Homo sapiens) (UniProt Q9Y336). Put plainly: Hs-Siglec9 ALPHAscreen SOP 20170721. Conditions: 10 µM.
Sequence of Sialic acid-binding Ig-like lectin 9 (Homo sapiens) (Q9Y336 whole entry): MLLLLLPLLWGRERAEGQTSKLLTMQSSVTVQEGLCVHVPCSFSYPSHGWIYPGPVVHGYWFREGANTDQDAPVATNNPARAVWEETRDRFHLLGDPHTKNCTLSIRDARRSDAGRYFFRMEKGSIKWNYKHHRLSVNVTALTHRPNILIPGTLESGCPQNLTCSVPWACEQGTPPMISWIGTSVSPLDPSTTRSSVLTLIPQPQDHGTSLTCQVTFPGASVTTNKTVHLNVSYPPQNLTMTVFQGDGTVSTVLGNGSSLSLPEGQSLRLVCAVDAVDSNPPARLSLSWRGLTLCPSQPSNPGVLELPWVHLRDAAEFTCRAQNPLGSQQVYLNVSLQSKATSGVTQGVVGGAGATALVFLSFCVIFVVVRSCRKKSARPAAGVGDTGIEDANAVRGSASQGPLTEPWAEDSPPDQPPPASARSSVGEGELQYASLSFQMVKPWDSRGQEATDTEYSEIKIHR
Test [6] concerns Trypanosoma cruzi. In words: Trypanosoma cruzi phosphomannomutase and mannose-1-phosphate guanylyltransferase assay. Type of test: functional. The conditions noted are these: 10 µM.
The target of test [7] is T3, Arginase-2, mitochondrial (Homo sapiens) (UniProt P78540).
T3 sequence (whole entry): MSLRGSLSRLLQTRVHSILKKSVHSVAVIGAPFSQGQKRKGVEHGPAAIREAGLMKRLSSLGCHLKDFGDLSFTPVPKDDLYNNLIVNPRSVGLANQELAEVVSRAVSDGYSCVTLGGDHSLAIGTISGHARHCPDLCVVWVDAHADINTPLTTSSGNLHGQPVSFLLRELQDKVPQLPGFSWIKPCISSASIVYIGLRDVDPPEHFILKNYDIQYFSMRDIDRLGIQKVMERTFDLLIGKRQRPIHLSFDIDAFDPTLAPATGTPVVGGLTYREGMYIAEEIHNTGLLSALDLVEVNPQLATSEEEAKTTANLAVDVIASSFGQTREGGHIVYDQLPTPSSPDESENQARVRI
Put plainly: in vitro enzyme assay to detect the production of urea directly proportional to the activity of Arginase II. Further: in the data most compounds retested in dose-response had high values. The conditions noted are these: 33.3 µM. In kind it is functional.

The target in test [8] is T4, Proteasome subunit beta (Trypanosoma cruzi) (UniProt O96673).
T4 sequence (whole entry): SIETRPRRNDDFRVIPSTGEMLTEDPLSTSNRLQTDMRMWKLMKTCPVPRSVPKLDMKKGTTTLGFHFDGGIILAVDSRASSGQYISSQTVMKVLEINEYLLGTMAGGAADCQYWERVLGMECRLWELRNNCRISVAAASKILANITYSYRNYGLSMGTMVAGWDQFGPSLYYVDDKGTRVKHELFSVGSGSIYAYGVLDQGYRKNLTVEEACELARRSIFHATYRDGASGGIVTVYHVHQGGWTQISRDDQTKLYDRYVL
Put plainly: Trypanosoma cruzi proteasome chymotrypsin-like activity (TcProtChymo) assay. Further: in the data most compounds retested in dose-response had high values. In kind it is functional. Conditions: 9.37 µM.

For test [9], the species on record is Homo sapiens. Put plainly: To identify inhibition of the IFN signalling (Jak-Stat) pathway via expression of an eGFP reporter gene under the control of an IFN-stimulated response element (ISRE) containing MxA promoter. Type of test: functional. The conditions noted are these: 30 µM.
In test [10] the target is Shiga toxin 2 (Escherichia coli O157:H7) (UniProt P09385+P09386). Put plainly: E. coli 0.157:H7 Shiga Toxin SOP - stx2 screening assay. Type of test: functional. The conditions noted are these: 30 µM.
In test [11] the target is T5, Tyrosyl-tRNA synthetase, putative (Trypanosoma cruzi (strain CL Brener)) (UniProt Q4DSP6).
T5 sequence (whole entry): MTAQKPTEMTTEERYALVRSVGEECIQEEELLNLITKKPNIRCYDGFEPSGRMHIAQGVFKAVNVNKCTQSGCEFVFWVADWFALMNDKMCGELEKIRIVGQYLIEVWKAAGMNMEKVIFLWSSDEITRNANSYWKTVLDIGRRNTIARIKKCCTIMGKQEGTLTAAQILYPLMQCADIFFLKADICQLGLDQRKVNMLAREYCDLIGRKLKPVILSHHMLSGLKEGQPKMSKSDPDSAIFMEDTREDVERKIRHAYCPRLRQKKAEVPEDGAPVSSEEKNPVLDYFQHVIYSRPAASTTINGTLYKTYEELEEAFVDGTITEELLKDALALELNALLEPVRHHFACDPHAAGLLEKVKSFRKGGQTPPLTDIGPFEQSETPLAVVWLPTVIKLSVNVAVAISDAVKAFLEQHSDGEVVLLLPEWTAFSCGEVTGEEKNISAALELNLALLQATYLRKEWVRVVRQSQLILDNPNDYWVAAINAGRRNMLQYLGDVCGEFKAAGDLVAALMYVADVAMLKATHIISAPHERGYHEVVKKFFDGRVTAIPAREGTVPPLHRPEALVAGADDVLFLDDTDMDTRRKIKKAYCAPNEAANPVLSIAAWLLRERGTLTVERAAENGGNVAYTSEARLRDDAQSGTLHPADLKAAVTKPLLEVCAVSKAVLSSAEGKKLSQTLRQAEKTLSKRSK
Put plainly: Trypanosoma cruzi tyrosyl tRNA synthetase (TcYRS) _High Tyrosine SOP. Further: in the data most compounds retested in dose-response had high values. Type of test: functional. Conditions: 30 µM.

For test [12], the target named is T5, Tyrosyl-tRNA synthetase, putative (Trypanosoma cruzi (strain CL Brener)). Put plainly: Trypanosoma cruzi tyrosyl tRNA synthetase (TcYRS) SOP. Type of test: functional. The conditions noted are these: 30 µM.
The target of test [13] is Chromo domain-containing protein 1 (Saccharomyces cerevisiae (strain ATCC 204508 / S288c) (Baker's yeast)) (UniProt P32657). In words: ScCHD-1 Enzyme Inhibition Assay. Further: in the data most compounds retested in dose-response had high values. In kind it is functional. Conditions: 30 µM.
Sequence of Chromo domain-containing protein 1 (Saccharomyces cerevisiae (strain ATCC 204508 / S288c) (Baker's yeast)) (P32657 whole entry, the tested form may be a part): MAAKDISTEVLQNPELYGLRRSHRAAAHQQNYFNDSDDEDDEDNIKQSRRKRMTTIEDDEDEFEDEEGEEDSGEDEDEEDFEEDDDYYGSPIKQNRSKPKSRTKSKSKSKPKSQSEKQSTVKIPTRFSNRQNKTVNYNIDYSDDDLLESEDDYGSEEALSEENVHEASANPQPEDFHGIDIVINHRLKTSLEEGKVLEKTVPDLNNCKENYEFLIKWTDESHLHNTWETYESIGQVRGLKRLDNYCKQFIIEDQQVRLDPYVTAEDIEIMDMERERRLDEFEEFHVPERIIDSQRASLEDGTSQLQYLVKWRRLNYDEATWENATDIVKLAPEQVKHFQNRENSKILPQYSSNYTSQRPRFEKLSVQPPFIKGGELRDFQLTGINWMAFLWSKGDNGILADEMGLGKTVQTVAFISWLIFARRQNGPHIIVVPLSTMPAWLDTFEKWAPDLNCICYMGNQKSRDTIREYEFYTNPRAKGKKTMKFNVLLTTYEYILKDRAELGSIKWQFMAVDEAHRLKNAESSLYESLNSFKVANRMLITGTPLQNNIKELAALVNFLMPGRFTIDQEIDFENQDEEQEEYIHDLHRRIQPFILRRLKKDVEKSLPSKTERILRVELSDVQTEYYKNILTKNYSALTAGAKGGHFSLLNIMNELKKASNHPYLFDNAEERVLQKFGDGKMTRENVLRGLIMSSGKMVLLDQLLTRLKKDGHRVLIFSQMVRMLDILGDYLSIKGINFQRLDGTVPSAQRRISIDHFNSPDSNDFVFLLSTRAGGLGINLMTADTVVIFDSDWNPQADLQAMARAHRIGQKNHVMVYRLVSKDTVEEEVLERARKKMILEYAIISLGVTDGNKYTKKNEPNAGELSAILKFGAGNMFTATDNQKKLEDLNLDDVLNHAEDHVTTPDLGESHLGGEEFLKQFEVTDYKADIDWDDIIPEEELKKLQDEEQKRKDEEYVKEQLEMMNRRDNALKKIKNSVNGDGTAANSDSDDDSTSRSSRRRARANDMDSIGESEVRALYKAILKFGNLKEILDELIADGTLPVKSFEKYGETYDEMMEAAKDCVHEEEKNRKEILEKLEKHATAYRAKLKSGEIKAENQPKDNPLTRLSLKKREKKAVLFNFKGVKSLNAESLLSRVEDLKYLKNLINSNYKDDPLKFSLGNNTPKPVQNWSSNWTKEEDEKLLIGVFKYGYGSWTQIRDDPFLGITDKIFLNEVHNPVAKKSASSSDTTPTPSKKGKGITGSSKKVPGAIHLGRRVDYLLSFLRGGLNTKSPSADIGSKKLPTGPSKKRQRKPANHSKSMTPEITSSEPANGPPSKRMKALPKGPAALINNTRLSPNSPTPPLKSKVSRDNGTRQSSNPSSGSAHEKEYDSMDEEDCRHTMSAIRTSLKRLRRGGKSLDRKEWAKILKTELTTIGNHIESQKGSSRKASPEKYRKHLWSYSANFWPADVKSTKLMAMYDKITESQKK

Sequence of Protein translocase subunit SecA (Escherichia coli (strain K12)) (P10408 whole entry): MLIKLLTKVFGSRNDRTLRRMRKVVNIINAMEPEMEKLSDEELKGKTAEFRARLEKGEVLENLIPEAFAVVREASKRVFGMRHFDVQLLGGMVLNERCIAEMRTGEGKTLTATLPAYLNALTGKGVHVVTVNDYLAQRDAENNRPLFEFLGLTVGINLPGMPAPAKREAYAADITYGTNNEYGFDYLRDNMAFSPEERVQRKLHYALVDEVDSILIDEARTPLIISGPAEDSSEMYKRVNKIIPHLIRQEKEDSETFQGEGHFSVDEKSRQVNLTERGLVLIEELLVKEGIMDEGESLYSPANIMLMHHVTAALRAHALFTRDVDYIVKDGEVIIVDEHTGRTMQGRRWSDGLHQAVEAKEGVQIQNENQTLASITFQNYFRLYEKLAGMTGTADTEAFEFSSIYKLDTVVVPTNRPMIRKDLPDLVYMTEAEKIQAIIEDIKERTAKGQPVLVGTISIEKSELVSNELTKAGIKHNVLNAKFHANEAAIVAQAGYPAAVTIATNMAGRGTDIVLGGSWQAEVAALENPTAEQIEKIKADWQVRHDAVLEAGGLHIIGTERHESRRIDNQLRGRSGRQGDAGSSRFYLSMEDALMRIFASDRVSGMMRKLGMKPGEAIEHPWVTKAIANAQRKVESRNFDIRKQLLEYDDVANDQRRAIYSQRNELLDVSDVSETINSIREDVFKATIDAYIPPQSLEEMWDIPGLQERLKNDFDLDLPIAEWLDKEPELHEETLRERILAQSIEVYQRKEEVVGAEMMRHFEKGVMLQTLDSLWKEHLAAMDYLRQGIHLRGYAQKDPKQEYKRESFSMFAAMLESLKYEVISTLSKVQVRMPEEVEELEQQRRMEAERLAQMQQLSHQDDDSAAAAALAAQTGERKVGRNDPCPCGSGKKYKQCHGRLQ

With `CCOCC(O)CN1CCN(C(=O)Cc2ccc(C)nc2)CC1` (stereo not given), the Percent Effect in test [1] is -0.896%; in test [2], 18.4%; in [3], -0.811%; in test [4], 1.93%; in test [5], 7.02%; in test [6], -3.38%. In addition, the Percent Effect was found to be 3.83% in test [7]; 15.9% in test [8]; 10.3% in test [9]; 27% in test [10]; 11.3% in [11]; 17.1% in [12]. Moreover, in [13], the Percent Effect was -5.52%.
As for `O=C1CC2(CCN(CC3CC3)C2)CN1c1cccnc1` (stereo not given), the Percent Effect is -0.0321% in test [1]; 8.11% in test [2]; 1.57% in test [3]; -3.31% in [4]; 8.46% in [5]; -5.18% in test [6]. Further, the Percent Effect in [7] was 7.2%; in test [8] it was 11.4%; in test [9] it was -22.5%; in [10] it was -25.7%; in [11], 10.8%; in test [12], 11.1%. Besides, in [13], the Percent Effect is -7.21%.
`c1cncc(N2CCCC3(CN(Cc4cccs4)CCO3)C2)c1` (stereo not given): the Percent Effect in test [1] is -4.82%; in test [2], 8.11%; in [3], 1.48%; in test [4], -14.4%; in test [5], -11.3%; in test [6], -4.2%. Moreover, the Percent Effect in test [7] is -1.59%; in [8], 8.12%; in test [9], 29.1%; in test [10], 1.28%; in test [11] it was -1.08%; in test [12] it was 5.13%. Moreover, the Percent Effect in test [13] is -3.66%.
Take `O=C(CC1CC1)N[C@@H]1CN(Cc2ccncc2)C[C@@H]2CCCO[C@@H]21`: the Percent Effect in [1] is 0.104%; in test [2] it was 5.33%; in test [3], -1.92%; in test [4], -0.724%; in test [5], -5.17%; in test [6], 2.12%. Also, the Percent Effect in [7] was -47.1%; in [8], 8.38%; in test [9], -8.9%; in test [10], -6.38%; in test [11] it was 5.21%; in test [12] it was 7.5%. Further, the Percent Effect in test [13] is -4.5%.
Take `COc1ccccc1OCC(=O)N1CCN(Cc2noc(C)n2)CC1`: the Percent Effect is -5.45% in [1]; 13.5% in test [2]; 3.51% in test [3]; -4.95% in test [4]; 22% in test [5]; 5.96% in test [6]. The Percent Effect worked out at 5.21% in [7]; 6.09% in [8]; 2.23% in test [9]; 3.27% in [10]; 4.3% in test [11]; 13.6% in test [12]. Moreover, the Percent Effect in [13] is -7.11%.

The record behind these values is ChEMBL document CHEMBL3988442, “University of Dundee, Small-Polar-MMV Screening Library” (2021).
